From ChEMBL document CHEMBL3433997, “St. Jude Leishmania screening dataset” (2016)

Target: Solute carrier family 2, facilitated glucose transporter member 1 (Homo sapiens) (UniProt P11166)
Experiment: ST_JUDE_LEISH: Cytotoxicity at 2uM final concentration against transgenic Leishmania Mexicana promastigotes LmGLUT1 that are glucose transport deficient and complemented with the human glucose transporter GLUT1. Activity is measured by DNA content using SYBR green in vitro
Assay type: functional

Solute carrier family 2, facilitated glucose transporter member 1 (Homo sapiens), sequence (P11166 whole entry): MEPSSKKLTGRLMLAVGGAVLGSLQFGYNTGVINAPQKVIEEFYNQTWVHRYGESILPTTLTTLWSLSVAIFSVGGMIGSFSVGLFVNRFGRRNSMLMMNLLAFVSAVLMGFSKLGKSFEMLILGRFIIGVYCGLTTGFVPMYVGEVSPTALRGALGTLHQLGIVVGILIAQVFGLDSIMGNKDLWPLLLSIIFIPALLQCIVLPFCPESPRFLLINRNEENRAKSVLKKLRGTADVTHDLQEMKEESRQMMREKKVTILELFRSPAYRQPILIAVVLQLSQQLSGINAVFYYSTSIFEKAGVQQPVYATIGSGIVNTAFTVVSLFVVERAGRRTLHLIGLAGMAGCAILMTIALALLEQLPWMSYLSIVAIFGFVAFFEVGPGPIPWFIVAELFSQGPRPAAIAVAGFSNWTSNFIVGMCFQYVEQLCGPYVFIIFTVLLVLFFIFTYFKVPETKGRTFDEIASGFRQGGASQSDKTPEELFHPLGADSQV

SMILES	inhibition
CCCN1CCC(NCc2cn(C)nc2-c2ccc(Oc3ccccc3)cc2)CC1	10.8%
Cc1cc(-c2cccc(CNCc3ccccc3)c2)ccc1S(=O)(=O)NCCN1CCCC1	6.02%
CC(C)NCc1cccc(-c2ccc(-c3nc4ccccc4[nH]3)cc2)c1	3.1%
CN1CCC(NCc2ccc(-c3cccc(S(=O)(=O)NCc4ccccc4)c3)cc2)CC1	2.23%
COCCNCc1ccc(-c2ccccc2CNC2CCN(Cc3ccccc3)CC2)cc1	1.97%
CC(C)CCNC(=O)C1Cc2c([nH]c3cc(Cl)ccc23)C2(CCN(CCc3ccccc3)CC2)N1 (stereo not given)	1.75%
COc1ccccc1C1CC(c2ccccc2)=NN1C(=O)c1ccco1 (stereo not given)	-0.28%
O=C(c1ccc(Cl)cc1)N1CCOC(CCN2CCC(c3ccccc3)CC2)(c2ccc(Cl)c(Cl)c2)C1 (stereo not given)	0.85%
CC(C)(C)Nc1nc(Nc2cccc([N+](=O)[O-])c2)nc(-n2ccnc2)n1	1.91%
CN1CCN(c2ccc(Nc3c(C(N)=O)cnc4cc(-c5ccoc5)ccc34)cc2C(F)(F)F)CC1	2.31%
Cc1ccc(Nc2nccc(Nc3ccc4c(c3)nc(Nc3cc(C(C)(C)C)on3)n4C)n2)cc1S(C)(=O)=O	3.26%
COc1ccc(Cc2nc3c(n2C(C)=O)SC(c2ccc(Cl)c(Cl)c2)=NN3C(C)=O)cc1	0.08%
Oc1ccc(-c2ccccc2)cc1CN1CCCCC1	4.4%
C=CCOc1ccc2ccccc2c1CNCCCCCCNCc1c(OCC=C)ccc2ccccc12	4.33%
COc1ccccc1N=C1SC(=Cc2cn(CC(=O)N3CCCc4ccccc43)c3ccccc23)C(=O)N1C1CCCCC1	2.84%
COc1ccc2nccc([C@@H](O)CN3CCC(NC/C=C/c4cccnc4)CC3)c2c1	1.71%
O=C(Nc1ccc(Cl)c(Cl)c1)N[C@H]1CCN(CCCCCNC(=O)C2CC2c2ccc(Cl)c(Cl)c2)C1 (stereo not given in full)	12.3%
Cc1cc(N[C@@H](Cc2ccccc2)C(=O)NCCOc2ccccc2)nc(NCCc2ccc(F)cc2)n1	15.1%
CCNC(=O)Nc1cccc(-c2cccc(-c3nc4cc(C(F)(F)F)ccc4[nH]3)c2)c1	10%
O=C(NCc1ccc2c(c1)OCO2)c1nn(CCN2CCC(N3CCCC3)CC2)cc1-c1ccc(Cl)c(Cl)c1	2.53%

SMILES	inhibition
Cc1ccc(C2=NNC3(S2)C(=O)Nc2ccc(C)cc23)cc1 (stereo not given)	-2.4%
CC(=O)Nc1ccc(CN(Cc2cccc(OC(C)(C)C)c2)Cc2ccc3c(c2)OCCO3)cc1	4.55%
O=C(Cc1ccccc1)NC(c1ccccc1)c1ccc2cccnc2c1O (stereo not given)	2.31%
COc1cc(F)c2nccc([C@@H](O)CN3CCC(NC(=O)OCc4ccccc4)C(F)C3)c2c1 (stereo not given in full)	11.6%
O=C(Nc1ccc(Cl)c(C(F)(F)F)c1)Nc1ccc(Cl)c(C(F)(F)F)c1	0.91%
COc1cccc(C=NN=c2cc(C)[nH]c3ccccc23)c1	3.57%
CCN(CCCN1CCCCC1)c1nccc(Nc2ccc(Cl)cc2)n1	2.03%
CCOC(=O)c1c(CNc2ccncc2)n(C)c2cc(Br)c(OC(C)=O)cc12	-0.11%
CCCCCCN1CCN(Cc2cccc(NC(=O)c3cccc(OCC)c3)c2)CC1	13.6%
O=C(NCc1ccc(Cl)c(Cl)c1)[C@H]1CNCCN1C(=O)c1ccccc1	2.83%
O=C(NC(Nc1ccc([N+](=O)[O-])cc1)C(Cl)(Cl)Cl)c1cccc(Cl)c1 (stereo not given)	4.07%
O=C(NC1CC1)c1ccc(Nc2nccc(-c3c(-c4cccc(NC(=O)c5c(F)cccc5F)c4)nn4ccccc34)n2)cc1	7.45%
CCC(C)c1ccc(NC(=O)Nc2ccc(Cn3ncc(N4CCCNCC4)c(Cl)c3=O)cc2)cc1 (stereo not given)	3.78%
FC(F)(F)c1ccc2c(NN=Cc3cccc(Cl)c3)ccnc2c1	5.93%
Cc1ccc(N2CCN(C(=O)c3cccc(-c4cncc5nc(-c6ccco6)n(C)c45)c3)CC2)nc1	6.13%
Cc1ccc(C(=O)Nc2cccc(CN3CCCN(Cc4ccc(O)cc4)CC3)c2)cc1	1.89%
CN(C)CCOc1ccc(-c2cc(-c3ccncc3)c(-c3ccc(Cl)c(O)c3)o2)cc1	1.31%
O=C(/C=C/c1ccc(Cl)c(Cl)c1)N1CCC(CN2CCC(c3c[nH]c4cnccc34)CC2)CC1	4.52%
Cc1cccc2nc(-c3cccc(-c4cccc(NC(=O)C(C)CN5CCN(C)CC5)c4)c3)[nH]c12 (stereo not given)	1.94%
CCOc1c(Br)cc(C)cc1CNCCCNc1nc2ccccc2[nH]1	1.35%

Target: Hexose transporter 1 (Plasmodium falciparum) (UniProt O97467)
Experiment: ST_JUDE_LEISH: Cytotoxicity at 2uM final concentration against transgenic Leishmania Mexicana promastigotes LmPfHT that are glucose transport deficient and complemented with the Plasmodium falciparum hexose transporter. Activity is measured by DNA content using SYBR green in vitro
Assay type: functional

SMILES	inhibition
CCCN1CCC(NCc2cn(C)nc2-c2ccc(Oc3ccccc3)cc2)CC1	11%
Cc1cc(-c2cccc(CNCc3ccccc3)c2)ccc1S(=O)(=O)NCCN1CCCC1	8.53%
CC(C)NCc1cccc(-c2ccc(-c3nc4ccccc4[nH]3)cc2)c1	2.97%
CN1CCC(NCc2ccc(-c3cccc(S(=O)(=O)NCc4ccccc4)c3)cc2)CC1	3.01%
COCCNCc1ccc(-c2ccccc2CNC2CCN(Cc3ccccc3)CC2)cc1	2.36%
CC(C)CCNC(=O)C1Cc2c([nH]c3cc(Cl)ccc23)C2(CCN(CCc3ccccc3)CC2)N1 (stereo not given)	2.24%
COc1ccccc1C1CC(c2ccccc2)=NN1C(=O)c1ccco1 (stereo not given)	-0.6%
O=C(c1ccc(Cl)cc1)N1CCOC(CCN2CCC(c3ccccc3)CC2)(c2ccc(Cl)c(Cl)c2)C1 (stereo not given)	-0.89%
CC(C)(C)Nc1nc(Nc2cccc([N+](=O)[O-])c2)nc(-n2ccnc2)n1	1.9%
CN1CCN(c2ccc(Nc3c(C(N)=O)cnc4cc(-c5ccoc5)ccc34)cc2C(F)(F)F)CC1	2.21%
Cc1ccc(Nc2nccc(Nc3ccc4c(c3)nc(Nc3cc(C(C)(C)C)on3)n4C)n2)cc1S(C)(=O)=O	5.38%
COc1ccc(Cc2nc3c(n2C(C)=O)SC(c2ccc(Cl)c(Cl)c2)=NN3C(C)=O)cc1	5.48%
Oc1ccc(-c2ccccc2)cc1CN1CCCCC1	5.51%
C=CCOc1ccc2ccccc2c1CNCCCCCCNCc1c(OCC=C)ccc2ccccc12	5.37%
COc1ccccc1N=C1SC(=Cc2cn(CC(=O)N3CCCc4ccccc43)c3ccccc23)C(=O)N1C1CCCCC1	0.47%
COc1ccc2nccc([C@@H](O)CN3CCC(NC/C=C/c4cccnc4)CC3)c2c1	2.98%
O=C(Nc1ccc(Cl)c(Cl)c1)N[C@H]1CCN(CCCCCNC(=O)C2CC2c2ccc(Cl)c(Cl)c2)C1 (stereo not given in full)	8.71%
Cc1cc(N[C@@H](Cc2ccccc2)C(=O)NCCOc2ccccc2)nc(NCCc2ccc(F)cc2)n1	11.7%
CCNC(=O)Nc1cccc(-c2cccc(-c3nc4cc(C(F)(F)F)ccc4[nH]3)c2)c1	7.8%
O=C(NCc1ccc2c(c1)OCO2)c1nn(CCN2CCC(N3CCCC3)CC2)cc1-c1ccc(Cl)c(Cl)c1	0.54%

SMILES	inhibition
Cc1ccc(C2=NNC3(S2)C(=O)Nc2ccc(C)cc23)cc1 (stereo not given)	2.71%
CC(=O)Nc1ccc(CN(Cc2cccc(OC(C)(C)C)c2)Cc2ccc3c(c2)OCCO3)cc1	2.67%
O=C(Cc1ccccc1)NC(c1ccccc1)c1ccc2cccnc2c1O (stereo not given)	0.51%
COc1cc(F)c2nccc([C@@H](O)CN3CCC(NC(=O)OCc4ccccc4)C(F)C3)c2c1 (stereo not given in full)	16.3%
O=C(Nc1ccc(Cl)c(C(F)(F)F)c1)Nc1ccc(Cl)c(C(F)(F)F)c1	1.04%
COc1cccc(C=NN=c2cc(C)[nH]c3ccccc23)c1	3.07%
CCN(CCCN1CCCCC1)c1nccc(Nc2ccc(Cl)cc2)n1	0.37%
CCOC(=O)c1c(CNc2ccncc2)n(C)c2cc(Br)c(OC(C)=O)cc12	2.99%
CCCCCCN1CCN(Cc2cccc(NC(=O)c3cccc(OCC)c3)c2)CC1	13.5%
O=C(NCc1ccc(Cl)c(Cl)c1)[C@H]1CNCCN1C(=O)c1ccccc1	1.69%
O=C(NC(Nc1ccc([N+](=O)[O-])cc1)C(Cl)(Cl)Cl)c1cccc(Cl)c1 (stereo not given)	3.95%
O=C(NC1CC1)c1ccc(Nc2nccc(-c3c(-c4cccc(NC(=O)c5c(F)cccc5F)c4)nn4ccccc34)n2)cc1	8.87%
CCC(C)c1ccc(NC(=O)Nc2ccc(Cn3ncc(N4CCCNCC4)c(Cl)c3=O)cc2)cc1 (stereo not given)	4.71%
FC(F)(F)c1ccc2c(NN=Cc3cccc(Cl)c3)ccnc2c1	5.5%
Cc1ccc(N2CCN(C(=O)c3cccc(-c4cncc5nc(-c6ccco6)n(C)c45)c3)CC2)nc1	5.42%
Cc1ccc(C(=O)Nc2cccc(CN3CCCN(Cc4ccc(O)cc4)CC3)c2)cc1	0.24%
CN(C)CCOc1ccc(-c2cc(-c3ccncc3)c(-c3ccc(Cl)c(O)c3)o2)cc1	1.64%
O=C(/C=C/c1ccc(Cl)c(Cl)c1)N1CCC(CN2CCC(c3c[nH]c4cnccc34)CC2)CC1	3.14%
Cc1cccc2nc(-c3cccc(-c4cccc(NC(=O)C(C)CN5CCN(C)CC5)c4)c3)[nH]c12 (stereo not given)	1.44%
CCOc1c(Br)cc(C)cc1CNCCCNc1nc2ccccc2[nH]1	-0.49%
